# Screens: PubChem, National Center for Advancing Translational Sciences (NCATS)
# Most compounds without a hit are left out; they make up all but 11% or so of the library.
# HPGD block: inhibitors of human 15-hydroxyprostaglandin dehydrogenase (HPGD); 4.3% of 150,000 active; AID 894; P15428; Potency, µM, for the others: at the highest dose activity change, negative = inhibition, hits mostly inhibitors; purified HPGD, NADH fluorescence kinetic, PGE2 substrate; active means well fitted inhibition curve with a large enough effect, not every such curve was filed as active; inconclusive means small, poorly fitted or top-dose-only effect, or another doubt; inactive means no such curve, though single readings can be large or run the other way; further: potency means the concentration at half of the fitted maximal effect; on the % scale 0 is the no-effect control and ±100 the full control effect
#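 NADH formation kinetics: reaction with 30 uM PGE2 and 1 mM NAD+ (final), 20 nM enzyme, Tris-HCl pH 8 with Tween 20, after 15 min compound preincubation at room temperature. Fluorescence change, last versus first of five reads.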
# PNC inhibitor: perinucleolar compartment assembly inhibition; activity change (PNC), negative = inhibition, % at 10 µM; PC3M PTB-GFP, PNC prevalence imaging, 16 h; hits give low values; 3.1% of 140,000 active; AID 2417;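 active means readout at or below -70, meaning at least 70% loss of cells showing the perinucleolar compartment, a nuclear body marking cancer cells; inconclusive means readout between -30 and a set limit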;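 further: plate controls were DMSO wells for no effect and camptothecin positive control wells for full effect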
#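 Read-out is percentage of cells bearing a perinucleolar compartment, from automated 20x imaging of fixed, Hoechst-stained PC3M PTB-GFP cells. Cells were seeded 4 h, then exposed 16 h to compound (23 nl of library stock) in duplicate plates.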
# ALDH1A1 inh: ALDH1A1 (human) enzyme inhibition | P00352 | Potency, µM (doses to about 75.3 µM), without a hit: at the highest dose activity, negative = inhibition, actives largely listed as inhibitors | AID 1030 | 7.3% of 220,000 active | Purified ALDH1A1, NADH fluorescence, propionaldehyde substrate; active means well fitted inhibition curve with a large enough effect, not every such curve was filed as active; inconclusive means small, poorly fitted or top-dose-only effect, or another doubt; inactive means no such curve, though single readings can be large or run the other way;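 further: potency means the concentration at half of the fitted maximal effect; plate controls were no enzyme wells and a reference inhibitor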
# Target sequence (P00352 whole entry, looked up): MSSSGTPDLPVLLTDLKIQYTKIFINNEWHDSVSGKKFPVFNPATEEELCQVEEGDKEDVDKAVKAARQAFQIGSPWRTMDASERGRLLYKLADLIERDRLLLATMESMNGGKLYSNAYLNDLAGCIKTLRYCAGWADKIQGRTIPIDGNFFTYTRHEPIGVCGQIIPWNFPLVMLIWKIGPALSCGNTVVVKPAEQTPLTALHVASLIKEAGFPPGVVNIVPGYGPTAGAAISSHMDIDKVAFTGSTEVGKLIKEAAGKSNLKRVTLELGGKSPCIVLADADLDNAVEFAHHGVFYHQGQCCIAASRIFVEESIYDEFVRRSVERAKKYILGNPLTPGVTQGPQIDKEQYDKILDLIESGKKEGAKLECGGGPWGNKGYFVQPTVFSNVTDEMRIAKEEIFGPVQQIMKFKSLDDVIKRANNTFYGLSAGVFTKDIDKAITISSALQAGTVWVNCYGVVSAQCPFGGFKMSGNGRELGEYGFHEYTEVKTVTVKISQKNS
# HTT ATP protect: Huntington cell model cytoprotection by ATP luminescence | 0.14% of 230,000 active | Potency, µM (top dose mostly 56.4 µM), without a hit: cytoprotection (ATP increase), actives largely listed as activators | PC12 HTT-Q103 induced, cytoprotection, ATP luminescence, 40 h; further: potency means the concentration at half of the fitted maximal effect; % of control where 0% means no effect; nearly all actives have a fitted effect of over 45% in size
#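 Huntington model: PC12 line, ecdysone-inducible HTTQ103 exon1–GFP, tebufenozide 100 nM. Test articles in a dose series. Endpoint luminescence from cellular ATP.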
# HTT aggregate: mutant huntingtin aggregation inhibition | 1.1% of 220,000 active | Potency, µM (top dose mostly 46.1 µM), for inactives: top-dose activity change, negative = inhibition, actives largely listed as inhibitors | PC12 HttQ103-GFP aggregates, Acumen cytometry, 40 h; further: potency means the concentration at half of the fitted maximal effect; on the % scale 0 is the no-effect control and ±100 the full control effect; nearly all actives have a fitted effect of over 60% in size
#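 Read-out: GFP aggregate count by laser scanning cytometer (488 nm excitation, 500-530 nm emission, 1–25 µm objects >6 SD above background). Cells: PC12, inducible HTTex1-Q103-GFP, 100 nM tebufenozide; compounds titrated.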
# GoLoco inh red: RGS12 GoLoco-Gai1 interaction inhibition | AID 880 | P63096 | 0.44% of 230,000 active | Potency, µM (highest dose often 61.6 µM), for the others: at the highest dose activity, negative = inhibition, actives largely listed as inhibitors | Gai1:RGS12 GoLoco peptide FP, rhodamine, 10 min; active means well fitted inhibition curve with a large enough effect, not every such curve was filed as active; inactive means no such curve, though single readings can be large or run the other way; further: potency means the concentration at half of the fitted maximal effect; on the % scale 0 is the no-effect control and ±100 the full control effect; nearly all actives have a fitted effect of over 30% in size
# Numbers without * were called inactive; ? = inconclusive; . = no result given; [ ] = dose if it differs, or a comment. Unless noted, the call rests on the fitted dose curve; in most records, active means well fitted curve in the direction sought with a large enough effect; inconclusive means small, poorly fitted or top-dose-only effect, or another doubt; inactive means no such curve, though single readings can be large; an effect the other way counts as inactive or inconclusive.
SMILES,HPGD block,PNC inhibitor,ALDH1A1 inh,HTT ATP protect,HTT aggregate,GoLoco inh red
N#C/C(=C/Nc1ccccc1)c1ccsc1,-29%,13,?,-8%,13µM*,6%
CCCCCCNC(=O)c1c(O)c2ccccc2[nH]c1=O,-12%,-29,5%,13%[10 µM],13%,-2%
C=CCC1(c2ccccc2)Oc2ccc(C)cc2-c2nc3cc(Cl)c(Cl)cc3nc21 (centres undefined),.,.,-1%[13.5 µM],10%[10 µM],.,.
CCCS(=O)(=O)c1nc(S(=O)(=O)c2ccc(C)cc2)c(N2CCc3ccccc3C2)s1,-17%,?,1.4µM*,-30%[10 µM],-1%,8%
CCC(C)NC(=O)CO/N=C/c1ccc(C(=O)OC)cc1 (centres undefined),-21%,14,4%,7%,9%,-2%
CN(C)c1ccc(C(C#N)c2ccccc2)nn1 (centres undefined),.,.,10µM*,22%,-13%,-14%
Nc1nc(SCC(=O)Nc2ccc(Cl)cn2)n[nH]1,.,.,-9%,13%[10 µM],1%,7%
COCCCNC(=O)c1ccccc1SC,32µM*,-107*,2%,-24%,-10%,4%
C=CCOC(=O)N[C@H](/C(C(=O)OC)=C(\C)NCc1ccccc1)c1cccc(OC)c1,-8%,.,3%,-29%,.,2%
C=C1CC[C@H](O)C/C1=C/C=C1\CCC[C@]2(C)[C@@H]([C@H](C)CC[C@@H](O)C(C)(C)O)CC[C@@H]12,-3%,.,-7%,-31%,-8%,-2%
O=C(CSc1nnnn1C1CC2CCC1C2)Nc1ccnc2ccccc12 (centres undefined),?,-15,2.5µM*,21%[10 µM],?,15%
CN(C)CCCN=c1c2ccccc2n(C)c2[nH]c(=O)n(C)c(=O)c12,-1%,.,-4%[13.5 µM],-65%[10 µM],.,4%[14.2 µM]
Cc1nc([N+](=O)[O-])c(C(=O)OCc2ccccc2F)n1C,.,.,-2%,3%,5%,3%
COc1ccc(NC(=S)N(CCCN2CCCCC2)Cc2cccs2)cc1,-10%,-105*,?,1%[10 µM],8%,0%
COc1ccc(NC(=O)N2CC[C@@]3(CCCN(C(=O)c4ccncc4)C3)C2)cc1,-9%,.,-5%,2.2µM*,.,15%
NC(=O)CC[C@@H]1NC(=O)[C@H](CO)NC(=O)c2cc([N+](=O)[O-])cc(I)c2NCC[C@@H](C(N)=O)NC(=O)[C@H](Cc2ccc(O)cc2)NC1=O,-10%,29,3.5µM*,.,1%,-2%
CC(C)CNC(=O)CSc1ccc(Cl)cc1,16µM*,16,5%,-35%[10 µM],-4%,8%
Cc1cc(C)c2nc(N3CCC(C(=O)N4CCN(C(=O)c5ccco5)CC4)CC3)sc2c1,-14%,7,13µM*,-5%,-15%,-7%
N[C@@](CCc1ccccc1)(C(=O)O)c1ccccc1,-5%,.,3%[13.5 µM],-20%[10 µM],.,0%[14.2 µM]
CCCCN(CC)CCCNC(=O)CC1Oc2ccccc2NC1=O (centres undefined),3%,-109*,20%,12%[10 µM],17%,-1%
CC1=Nn2c(nnc2-c2cc(-c3ccccc3)n[nH]2)SC1,-8%,?,-7%,-24%[0.074 µM],8%,2%
Cc1csc(C2=C(O)CN(c3ccc4c(c3)OCCOCCOCCOCCO4)C2=N)n1,-6%,-3,10%,-6%,7%,11%
Cc1cc(NC(=O)c2ccc(Br)c(S(=O)(=O)N3CCCC3)c2)no1,-3%,?,-6%,5%[10 µM],-18%,-2%
COC(=O)C/C=C\[C@@H](C)[C@@H](/C=N\O[C@@H]1O[C@H](COC(C)=O)[C@H](OC(C)=O)[C@H](OC(C)=O)[C@H]1OC(C)=O)OC,.,.,-1%[13.5 µM],?,.,.
CCn1c(Cc2ccccc2)nnc1SCC(=O)Nc1cc(C)on1,-10%,-107*,7%,?,-7%,10%
SMILES,HPGD block,PNC inhibitor,ALDH1A1 inh,HTT ATP protect,HTT aggregate,GoLoco inh red
C/C(=N\NC(=O)c1cccc(N/N=C(\C)c2cc(O)ccc2O)c1)c1cc(O)ccc1O,.,.,7.9µM*,4%[10 µM],?,16%
CN(Cc1ccccc1)C(=O)c1ccc2c(c1)OCCO2,14µM*,-27,?,7%,13%,6%
CC(C)Cn1c(CN(C)Cc2ccccc2)nc2c1c(=O)n(C)c(=O)n2C,3%,?,3%,0%[10 µM],?,-2%
COc1ccc2nc(SCC(=O)N3CCCCCC3)c(C#N)cc2c1,?,-13,13µM*,-27%[10 µM],-18%,14%
COc1cccc(C(=O)N2c3ccccc3Sc3ccccc32)c1,14µM*,?,3%,-11%[1.9 µM],1%,3%
COc1ccc(CC(=O)N2CCN(c3ccccn3)CC2)cc1OC,?,-29,?,15%,-1%,-4%
COc1ccc(C(=O)Cn2nnc(-c3ccccc3NC(=O)C(F)(F)F)n2)cc1,-6%,24,-3%,7%,-6%,1%
N=c1n(CCN2CCCC2)c2ccccc2n1CC(O)c1ccco1 (centres undefined),0%,-92*,8%,-2%[10 µM],-29%,-6%
N#CC1=C2SCC(O)(c3ccccc3)N2C(=O)CC1c1cccs1 (centres undefined),.,-89*,0.035µM*,12%,-11%,.
COc1ccc(Nc2oc(COc3ccc(C)cc3)nc2C#N)cc1,25µM*,-100*,?,-3%[10 µM],-9%,-4%
Cc1ccc(C(=O)Nc2sc(C(=O)N(C)C)c(C)c2C#N)cc1,-14%,21,-15%,4%[10 µM],8%,-5%
CCn1c(C)nc2cc(C(=O)N=Nc3c(O)[nH]c4c(C)cc(C)cc34)ccc21,-20%,51,-2%,2%[10 µM],15%,4%
CN1C[C@@H](O)[C@@H](O)[C@@H](O)[C@@H]1CO,.,.,.,8%[1.9 µM],.,.
C=C1c2cccc(OC)c2O[C@H](C(=O)OCC)[C@@H]1CCC(C)C,-28%,.,?,0%,.,-6%[88.7 µM]
O=C(NCc1ccco1)c1ccccc1Br,2µM*,?,9%,3%[0.074 µM],?,-3%
CC(C)n1c(-c2cccnc2)nc2cnccc21,-14%,-100*,3%,-17%[10 µM],?,0%
O=C(O)CCCCCNS(=O)(=O)c1ccc2c(c1)OCCO2,.,.,?,16%[10 µM],-4%[9.22 µM],7%
O=C1CCC(=O)N1N1C(=O)C2C3c4ccccc4C(c4ccccc43)C2C1=O (centres undefined),.,.,4%,-28%,?,7%
CCc1nnc(NS(=O)(=O)c2ccc(NC(=S)NC(=O)c3ccc(OC)c(OC)c3)cc2)s1,?,?,7.9µM*,-6%[10 µM],14%,14%
